Experimental findings from PubChem BioAssay (NCATS) are described below.

Inconclusive results are not listed. A number with no mark means an inactive call. Active and inactive are the calls of the source. Unless noted, calls come from the whole dose curve; as a rule, active = well fitted curve in the direction sought with a large enough effect in the repeat runs; inconclusive = weak or mixed curves; inactive = no such curve, though single readings can be large; an effect the other way counts as inactive or inconclusive.

In test [1] the target is Calcium and integrin-binding protein 1 (Homo sapiens) (UniProt Q99828). Kind of test: Primary qHTS for Identification of Calcium Integrin Binding Protein 1 (CIB1) Competitor (AID 1508620; active = well fitted curve in the direction sought with a large enough effect; an effect the other way counts as inactive or inconclusive;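 note: GST tagged CIB1 binding a fluorescein labelled alphaIIb integrin peptide tracer; top concentration of the series differs between compounds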). The gist of the method: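 Fluorescence polarization competition: CIB1-GST (1 uM final) preincubated with compound 15 min at room temperature, then FITC-labeled alphaIIb peptide (100 nM final) added for another 15 min. Polarization read at Ex 480/Em 540.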
In general terms: In qHTS, concentration-response curves come from the screen itself.

Test [2] has as its target Cytochrome P450 2D6 (Homo sapiens) (UniProt P10635). Kind of test: Cytochrome P450 family 2 subfamily D member 6 (CYP2D6) small molecule antagonists: luciferase biochemical (cell-free) qHTS assay (AID 1645840). Note: nearly all actives have a fitted effect of over 55% in size. Note: potency is the fitted concentration of half-maximal effect. In short, it runs like this:
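P450-Glo luminescent screen: recombinant CYP2D6 enzyme–proluciferin substrate mix preincubated with compound 10 min at room temperature, then NADPH regeneration added for 1 h at room temperature. Detection reagent added for 20 min; luciferin light read as relative luminescence units.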

The target of test [3] is Cytochrome P450 2C9 (Homo sapiens) (UniProt P11712). Kind of test: Cytochrome P450 family 2 subfamily C member 9 (CYP2C9) small molecule antagonists: luciferase biochemical (cell-free) qHTS assay (AID 1645842). Note: nearly all actives have a fitted effect of over 55% in size. Note: potency is the fitted concentration of half-maximal effect. The gist of the method:
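Luminescence, after 20 min with luciferin detection reagent, reflected CYP2C9 turnover during a 1 h NADPH-driven reaction at 37C. Enzyme-substrate mix contained 0.4% bovine serum albumin and was preincubated with compound 10 min at room temperature.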

Test [4] has as its target N-terminal Xaa-Pro-Lys N-methyltransferase 1 (Homo sapiens) (UniProt Q9BV86). Kind of test: Confirmatory qHTS for Inhibitors of N-terminal methyltransferase 1 (NTMT1): MTaseGlo Assay (AID 1645874; active = well fitted curve in the direction sought with a large enough effect; an effect the other way counts as inactive or inconclusive; note: nearly all actives have a fitted effect of over 65% in size; note: potency is the fitted concentration of half-maximal effect). The gist of the method:
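NTMT1 (125 nM) preincubated 15 min with compound and 100 uM SAM, then 1 uM SPKRIA peptide added for 30 min at room temperature. SAH detected by MTase-Glo luminescence; normalized to no-enzyme and DMSO controls, fitted to 4-parameter Hill.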

Test [5] in a line: Primary qHTS for inhibitors of nuclear receptor binding SET domain protein 2 (NSD2) in an isogenic RCH-ACV NSD2 p.E1099K mutant (9B) (AID 1645876; active = well fitted curve in the direction sought with a large enough effect; an effect the other way counts as inactive or inconclusive; note: nearly all actives have a fitted effect of over 70% in size; note: potency is the fitted concentration of half-maximal effect).
Test [6] deals with Cytochrome P450 3A4 (Homo sapiens) (UniProt P08684). Kind of test: Cytochrome P450 family 3 subfamily A member 4 (CYP3A4) small molecule antagonists: luciferase qHTS assay (AID 1645841). Note: nearly all actives have a fitted effect of over 45% in size. Note: potency is the fitted concentration of half-maximal effect. In short, it runs like this: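 P450-Glo CYP3A4 enzyme with proluciferin substrate was preincubated with DMSO-dissolved compounds for 10 min at room temperature. NADPH regeneration solution started a 1 h reaction. Detection reagent stopped it, and luminescence was read after 20 min.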
Cytochrome P450 3A4 (Homo sapiens), sequence (P08684 whole entry, looked up): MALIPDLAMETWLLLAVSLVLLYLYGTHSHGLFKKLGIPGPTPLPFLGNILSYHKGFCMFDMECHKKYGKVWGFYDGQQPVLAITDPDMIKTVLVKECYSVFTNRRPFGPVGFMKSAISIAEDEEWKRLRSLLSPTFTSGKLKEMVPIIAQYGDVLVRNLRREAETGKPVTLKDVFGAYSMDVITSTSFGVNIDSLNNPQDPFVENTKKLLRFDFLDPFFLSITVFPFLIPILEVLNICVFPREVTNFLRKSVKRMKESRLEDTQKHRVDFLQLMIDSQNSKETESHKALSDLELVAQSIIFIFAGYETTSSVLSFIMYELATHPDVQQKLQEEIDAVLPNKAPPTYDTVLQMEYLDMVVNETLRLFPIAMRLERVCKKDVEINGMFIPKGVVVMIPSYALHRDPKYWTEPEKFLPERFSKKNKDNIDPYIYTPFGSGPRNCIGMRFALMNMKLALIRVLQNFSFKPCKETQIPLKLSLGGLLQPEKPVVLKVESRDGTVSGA

Cytochrome P450 2D6 (Homo sapiens), sequence (P10635 whole entry, looked up): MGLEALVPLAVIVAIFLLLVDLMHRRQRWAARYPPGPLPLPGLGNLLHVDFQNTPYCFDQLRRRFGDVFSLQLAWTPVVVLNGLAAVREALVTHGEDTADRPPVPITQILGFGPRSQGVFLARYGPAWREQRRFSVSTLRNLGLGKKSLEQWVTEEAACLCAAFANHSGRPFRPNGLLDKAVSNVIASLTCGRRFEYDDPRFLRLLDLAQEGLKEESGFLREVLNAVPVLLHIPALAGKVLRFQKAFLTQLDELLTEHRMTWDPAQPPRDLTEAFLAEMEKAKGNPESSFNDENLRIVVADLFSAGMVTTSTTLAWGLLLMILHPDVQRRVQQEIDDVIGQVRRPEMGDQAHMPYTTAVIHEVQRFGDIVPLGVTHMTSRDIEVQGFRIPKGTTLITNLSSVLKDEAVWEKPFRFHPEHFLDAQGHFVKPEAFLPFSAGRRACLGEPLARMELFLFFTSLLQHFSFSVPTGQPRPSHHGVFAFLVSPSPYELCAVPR
Calcium and integrin-binding protein 1 (Homo sapiens), sequence (Q99828 whole entry, looked up): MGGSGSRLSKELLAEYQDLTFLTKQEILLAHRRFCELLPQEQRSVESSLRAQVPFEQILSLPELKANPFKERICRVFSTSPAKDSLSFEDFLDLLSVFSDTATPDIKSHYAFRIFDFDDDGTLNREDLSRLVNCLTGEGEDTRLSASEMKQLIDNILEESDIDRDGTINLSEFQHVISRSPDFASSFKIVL
Cytochrome P450 2C9 (Homo sapiens), sequence (P11712 whole entry, looked up): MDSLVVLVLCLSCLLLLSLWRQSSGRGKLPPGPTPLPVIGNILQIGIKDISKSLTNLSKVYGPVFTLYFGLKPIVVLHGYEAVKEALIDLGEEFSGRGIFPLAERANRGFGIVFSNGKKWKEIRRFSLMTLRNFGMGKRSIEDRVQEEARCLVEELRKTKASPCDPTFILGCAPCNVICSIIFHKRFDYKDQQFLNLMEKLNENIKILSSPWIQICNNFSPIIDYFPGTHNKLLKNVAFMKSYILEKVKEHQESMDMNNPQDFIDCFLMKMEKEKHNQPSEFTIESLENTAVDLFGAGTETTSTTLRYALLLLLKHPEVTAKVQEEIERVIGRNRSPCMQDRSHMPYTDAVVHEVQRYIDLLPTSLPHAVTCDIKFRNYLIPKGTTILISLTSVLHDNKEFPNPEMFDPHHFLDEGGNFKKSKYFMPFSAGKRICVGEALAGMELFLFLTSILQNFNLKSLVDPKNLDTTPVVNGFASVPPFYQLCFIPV
N-terminal Xaa-Pro-Lys N-methyltransferase 1 (Homo sapiens), sequence (Q9BV86 whole entry, looked up): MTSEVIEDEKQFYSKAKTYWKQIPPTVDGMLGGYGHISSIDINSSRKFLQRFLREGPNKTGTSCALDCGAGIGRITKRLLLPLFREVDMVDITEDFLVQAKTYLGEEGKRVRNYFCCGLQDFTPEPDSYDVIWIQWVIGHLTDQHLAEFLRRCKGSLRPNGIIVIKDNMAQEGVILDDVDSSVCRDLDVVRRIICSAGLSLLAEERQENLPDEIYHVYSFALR

Consider `CCn1c(=O)c(-c2ccn[nH]2)cc2c(C)nc(N)nc21`, for which the Potency result in test [1], in test [2] and in test [4] was “inactive” each time. For the same molecule, the Potency in test [3] is 26.8 µM (active); in test [5] it was 0.934 µM (active).
Take `COc1ccc(CC2NCCc3c2[nH]c2ccc(C)cc32)cc1OC` (centres undefined): the Potency result in test [1] was “inactive”. Besides, the Potency in test [2] was 0.239 µM (active); in test [3], 10.7 µM (active).
As for `Cc1cc(Nc2ncc3cc(-c4c(Cl)cccc4Cl)c(=O)n(C)c3n2)ccc1F`, the Potency result in test [1], in test [2] and in test [6] was “inactive” throughout. The Potency in test [3] was 6.74 µM (active); in test [5], 0.728 µM (active).
As for `CC[C@@](C)(Nc1ccnc(-c2c[nH]c3ncccc23)n1)C(=O)NCC(F)(F)F`, the Potency entry in test [1] is “inactive”. For the same molecule, the Potency in test [2] is 16.9 µM (active); in test [3], 21.3 µM (active).
For `CS(=O)(=O)c1ccc([C@H](CC2CCCC2)C(=O)Nc2nccs2)cc1` the same measures were “inactive”, 10.7 µM (active) and 6.01 µM (active).
For the molecule `C=CC(=O)Nc1cc(Nc2nccc(-c3c[nH]c4ccccc34)n2)c(OC)cc1N(C)CCN(C)C`, the Potency result in test [1] and in test [2] was “inactive” each time. For the same molecule, the Potency in test [3] is 8.49 µM (active).
For the molecule `CC(C)(C)NS(=O)(=O)c1cncc(-c2cc(F)c3nc(N)nn3c2)c1`, the Potency result in test [1], in test [2] and in test [3] was “inactive” each time.
As to `O=C(Nc1ccc(-c2ccncc2)cc1)N[C@H](CO)c1ccccc1`, in test [1], the Potency result is “inactive”. The Potency in test [2] and in test [3] was 10.7 µM (active) in each case.
Turning to `C[C@H](C(=O)NC1CCCC1)N(C(=O)Cn1nnc(-c2ccc3c(c2)OCO3)n1)C1CCCCC1`, the Potency entry in test [1] was “inactive”. Further, the Potency in test [2] was 19 µM (active); in test [3], 2.68 µM (active).
Regarding `COc1cc2ncnc(Nc3ccc(F)c(Cl)c3)c2cc1NC(=O)/C=C/CN1CCCCC1`, the Potency entry in test [1] and in test [3] was “inactive” throughout. For the same molecule, the figures for the Potency in test [2], in test [4] and in test [5] were 0.0477 µM (active), 35.5 µM (active) and 4.17 µM (active), respectively.
Take `COc1ccc(-n2[nH]c(=O)c3[nH]c4cc(Cl)ccc4c(=O)c3c2=O)c(C)c1`: the Potency entry in test [1], in test [2], in test [6] and in test [3] was “inactive” in each case.
As for `CCC(CC)C(=O)Nc1sc2c(c1C#N)CCC(C(C)(C)CC)C2` (centres undefined), the Potency result in test [1], in test [2] and in test [5] was “inactive” throughout. For the same molecule, the Potency was 9.52 µM (active) in test [6] and 5.35 µM (active) in test [3].
Take `C[C@H]1Oc2cc(cnc2N)-c2c(nn(C)c2C#N)CN(C)C(=O)c2ccc(F)cc21`: the Potency result in test [1] and in test [2] was “inactive” each time. Besides, the Potency in test [3] was 6.01 µM (active).
As for `CCNCc1nc2c(N)nc3ccccc3c2n1CC(C)(C)O`, in test [1], the Potency entry is “inactive”. The Potency in test [2] was 5.35 µM (active).
With `Cc1cccc(C)c1OCc1cc(C(=O)N2CCC(c3ccncc3)CC2)no1`, the Potency result in test [1] is “inactive”. Also, the Potency in test [2] is 1.2 µM (active); in test [3], 0.338 µM (active); in test [5], 10.3 µM (active).
Taken in the same sequence, the figures for `Cc1nc2sc(C(=O)NCc3ccncc3)c(N)c2c(C)c1Cl` were “inactive”, 2.39 µM (active), “inactive” and “inactive”.
As for `CNC(=S)NS(=O)(=O)c1cc(CCNC(=O)c2cc(Cl)ccc2OC)ccc1OC`, the Potency result in test [1], in test [2] and in test [5] was “inactive” throughout. For the same molecule, the Potency in test [3] was 6.74 µM (active).
`Nc1ccc(-c2cccc3c(=O)cc(N4CCOCC4)oc23)cc1`: the Potency result in test [1] and in test [2] was “inactive” throughout. Also, the Potency in test [3] was 9.52 µM (active); in test [5], 1.63 µM (active).
On to `CC(C)(C)c1ccc(S(=O)(=O)NCc2ccc(C(=O)Nc3cccnc3)cc2)cc1`, for which the Potency entry in test [1] was “inactive”. Besides, the Potency in test [2] was 6.74 µM (active); in test [3] it was 12 µM (active); in test [5], 0.258 µM (active).
Turning to `Cc1cc(C)c(Nc2ccnc(Nc3ccc(C#N)cc3)n2)c(C)c1`, the Potency result in test [1] was “inactive”. In addition, the Potency in test [2] was 10.7 µM (active); in test [3], 3.79 µM (active); in test [5], 4.09 µM (active).
`COc1cc2nc(N3CCC(N4CCCCC4)CC3)nc(NC3CCCCCC3)c2cc1OC`: the Potency result in test [1] and in test [3] was “inactive” throughout. In addition, the Potency in test [2] is 7.56 µM (active); in test [5], 2.3 µM (active).
Turning to `CC(C)(F)C[C@@H](N[C@@H](c1ccc(-c2ccc(S(C)(=O)=O)cc2)cc1)C(F)(F)F)C(=O)NC1(C#N)CC1`, the Potency result in test [1] and in test [5] was “inactive” in each case. Besides, the Potency in test [2] was 2.68 µM (active); in test [3] it was 19 µM (active).
Regarding `CC(NC(=O)CCc1nc2ccccc2c(=O)[nH]1)c1ccccc1` (centres undefined), the Potency result in test [1], in test [2], in test [3] and in test [5] was “inactive” in each case.
Take `Cc1oc2ccccc2c1CNC(=O)NCc1cccs1`: the Potency result in test [1], in test [3] and in test [5] was “inactive” throughout. The Potency in test [2] is 1.9 µM (active).
For `O=S(=O)(NCC1CC1)c1ccc(Nc2nccc(N3CCCc4cc(O)ccc43)n2)cc1`, in test [1], the Potency entry was “inactive”. For the same molecule, the Potency in test [2] was 8.49 µM (active); in test [3], 1.07 µM (active); in test [5] it was 1.15 µM (active).
